A short description of experiment [1]: qHTS assay for small molecule agonists of the p53 signaling pathway (AID 651631; calls by dose curve; note: nearly all actives have a fitted effect of over 15% in size; note: potency is the fitted concentration of half-maximal effect). The method, boiled down:
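Stably transfected HCT-116 cells (beta-lactamase behind p53 response elements) get compounds after a 5 h settling period; 16 h later at 37 °C, FRET substrate is loaded and fluorescence read after 2 h.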

A short description of experiment [2]: qHTS assay for small molecules that induce genotoxicity in human embryonic kidney cells expressing luciferase-tagged ATAD5 (AID 651632). Note: nearly all actives have a fitted effect of over 15% in size. Summed up: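 Luminescence read-out: after 16 hr compound exposure at 37C, ATAD5-luciferase HEK293T cells received Amplite, 30 min RT, then CCD imaging. A rise in signal marks genotoxic stress.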
Experiment [3] can be described thus: qHTS assay for small molecule agonists of the p53 signaling pathway - cell viability (AID 651633; calls by dose curve;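 note: p53RE-bla HCT reporter cells with a stable beta-lactamase p53 reporter; series mostly up to about 83 µM; nearly all actives have a fitted effect of over 30% in size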). The method, boiled down:
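p53RE-bla cells, seeded at 4,000 per well and rested 5 h at 37 C/5% CO2, received compounds in DMSO for 16 h at 37 C. CellTiter-Glo was then added, and luminescence was read after 30 min at room temperature to gauge cytotoxicity.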

The nature of experiment [4]: qHTS assay for small molecules that induce genotoxicity in human embryonic kidney cells expressing luciferase-tagged ATAD5 - cell viability (AID 651634; calls by dose curve; note: nearly all actives have a fitted effect of over 25% in size). The method, boiled down: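 HEK293T ATAD5-luc cells, 2,000/well; compound 15.5 hr, 37C/5% CO2; CellTiter-Fluor 30 min, 37C; fluorescence read.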
Experiment [5] in a line: qHTS assay for small molecule disruptors of the mitochondrial membrane potential - cell viability (AID 720634; calls by dose curve;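 note: human HepG2 liver cancer cells; series mostly up to about 83 µM; nearly all actives have a fitted effect of over 20% in size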). Summed up: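 Luminescence from CellTiter-Glo (ATP content) gave viability in HepG2 cells, read in the same wells as the MMP dye assay after 1 hr compound exposure at 37 C.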
The nature of experiment [6]: qHTS assay for small molecule disruptors of the mitochondrial membrane potential (AID 720635). The method, boiled down: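 HepG2 cells (2,000/well) attached overnight at 37C, then took compound for 1 hr at 37C, 5% CO2. Mito-MPS dye was added for 30 min; fluorescence was read at 490/535 nm (monomers) and 540/590 nm (aggregates).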
A short description of experiment [7]: qHTS assay to test for compound auto fluorescence at 590 nm (red) in HepG2 cells (AID 720674). Summed up: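 Rose Bengal sodium served as the red fluorophore standard. HepG2 monolayers (overnight attachment, MEM with 10% FBS) were exposed to test compounds for 1 hr at 37 C and read at Ex 540/Em 590 nm.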
A short description of experiment [8]: qHTS assay to test for compound auto fluorescence at 535 nm (green) in HepG2 cells (AID 720675).
Experiment [9] is described as follows: qHTS assay to test for compound auto fluorescence at 460 nm (blue) in HEK293 cells (AID 720678). Summed up: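 Auto fluorescence in the blue band was quantified as triamterene equivalency. HEK293 cells were seeded at 2,000/well, dosed after a 4-5 hr attachment, and kept overnight at 37C before the 405/460 nm reading.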
Experiment [10] in a line: qHTS assay to test for compound auto fluorescence at 590 nm (red) in HEK293 cells (AID 720679). The method, boiled down:
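Autofluorescence equivalency to Rose Bengal sodium, 540/590nm, in HEK293 cells exposed overnight to 23 nL compound per well.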

The source of these data is PubChem BioAssay (Tox21).

SMILES strings stand for the structures. Records with an inconclusive call do not appear. Calls of active or inactive are those of the source. Unless noted, calls come from the whole dose curve; as a rule, active = well fitted curve in the direction sought with a large enough effect in the repeat runs; inconclusive = weak or mixed curves; inactive = no such curve, though single readings can be large; an effect the other way counts as inactive or inconclusive.

On to `CCCCCCCCCCCCCC(=O)OCC(COP(=O)([O-])OCC[N+](C)(C)C)OC(=O)CCCCCCCCCCCCC` (stereo unspecified), for which the Potency entry in [1], in experiment [2], in [3], in experiment [4], in experiment [5] and in experiment [6] was “inactive” throughout. The Potency result in [8] and in [9] was “inactive” in each case. Further, the compound was called inactive in experiment [7] and in [10].
For the compound `COC1=C(OC)C(=O)C(C/C=C(\C)CC/C=C(\C)CC/C=C(\C)CC/C=C(\C)CC/C=C(\C)CC/C=C(\C)CC/C=C(\C)CC/C=C(\C)CC/C=C(\C)CCC=C(C)C)=C(C)C1=O`, the Potency result in experiment [1], in experiment [2], in experiment [3], in [4], in experiment [5] and in [6] was “inactive” throughout. Moreover, the Potency entry in experiment [8] and in experiment [9] was “inactive” throughout. Also, the compound was classed as inactive in experiment [7] and in experiment [10].
Take `COc1ccc(/C=C/C(=O)O)cc1`: the Potency result in [1], in [2], in experiment [3], in experiment [4], in [5] and in experiment [6] was “inactive” in each case. Moreover, the Potency result in experiment [8] and in experiment [9] was “inactive” each time. For the same compound, the compound was classed as inactive in [7] and in experiment [10].
As for `CC(C)(O/N=C(\C(=O)N[C@@H]1C(=O)N2C(C(=O)[O-])=C(C[n+]3ccccc3)CS[C@H]12)c1csc(N)n1)C(=O)O`, the Potency entry in experiment [1], in [2], in [3], in [4], in [5] and in [6] was “inactive” each time. In addition, the Potency result in experiment [8] and in experiment [9] was “inactive” each time. Also, the result in experiment [7] and in experiment [10] was inactive.
`C=CC[N@@+]12CC[C@@]34c5ccccc5N5/C=C6/[C@H]7C[C@H]8[C@@]9(CC[N@@+]8(CC=C)C/C7=C/CO)c7ccccc7N(/C=C(/[C@@H](C[C@@H]31)/C(=C\CO)C2)[C@H]54)[C@@H]69`: the Potency result in [1], in experiment [2], in experiment [3], in experiment [4], in experiment [5] and in experiment [6] was “inactive” each time. In addition, the Potency result in [8] and in experiment [9] was “inactive” each time. Also, the outcome in [7] and in experiment [10] was inactive.
Turning to `Cc1ncc(C[n+]2csc(CCOP(=O)(O)O)c2C)c(N)n1`, the Potency entry in experiment [1], in experiment [2], in experiment [3], in [4], in experiment [5] and in experiment [6] was “inactive” in each case. The Potency result in experiment [8] and in experiment [9] was “inactive” each time. The compound was classed as inactive in experiment [7] and in experiment [10].
Consider `CCOC(=O)[C@H](CCc1ccccc1)N[C@@H](C)C(=O)N1[C@H](C(=O)O)C[C@H]2CCCC[C@@H]21`, for which the Potency entry in experiment [1], in [2], in experiment [3], in [4], in experiment [5] and in [6] was “inactive” in each case. Also, the Potency entry in experiment [8] and in experiment [9] was “inactive” throughout. For the same compound, the outcome in experiment [7] and in [10] was inactive.
Turning to `O=C1[O][Bi][O]c2ccccc21`, the Potency entry in [1], in experiment [2], in [3], in experiment [4], in experiment [5] and in experiment [6] was “inactive” in each case.
`Cc1ccc(Cl)c(N)c1Cl`: the Potency result in experiment [1], in experiment [2], in experiment [3], in experiment [4], in [5] and in [6] was “inactive” in each case. Also, the Potency entry in experiment [8] and in experiment [9] was “inactive” throughout. In addition, the compound was classed as inactive in [7] and in [10].
For `O=C1C2CC3CC1CC(O)(C3)C2`, the Potency result in experiment [1], in [2], in experiment [3], in [4], in experiment [5] and in experiment [6] was “inactive” in each case. Moreover, the Potency result in experiment [8] and in experiment [9] was “inactive” in each case. Further, the call in experiment [7] and in experiment [10] was inactive.
Regarding `N#Cc1c(N(CC(=O)O)CC(=O)O)sc(C(=O)O)c1CC(=O)O`, the Potency result in experiment [1], in experiment [2], in [3], in experiment [4], in experiment [5] and in [6] was “inactive” throughout. The Potency entry in experiment [8] and in [9] was “inactive” each time. Further, the compound was called inactive in [7] and in experiment [10].
With `CCOc1ccc(S(=O)(=O)O)c2cccnc12`, the Potency result in experiment [1], in experiment [2], in experiment [3], in experiment [4], in experiment [5] and in [6] was “inactive” in each case. Besides, the Potency result in [8] and in experiment [9] was “inactive” each time. Moreover, the result in experiment [7] and in [10] was inactive.
Turning to `NCC(O)CC(=O)O` (stereo unspecified), the Potency entry in experiment [1], in experiment [2], in experiment [3], in experiment [4], in experiment [5] and in experiment [6] was “inactive” throughout. Moreover, the Potency result in experiment [8] and in [9] was “inactive” throughout. Moreover, the call in experiment [7] and in experiment [10] was inactive.
`CC(C)COC(=O)OCN1C(=O)CN(CCN2CC(=O)N(COC(=O)OCC(C)C)C(=O)C2)CC1=O`: the Potency in [1] was 3.76 µM (active). Besides, the Potency result in experiment [2], in experiment [3], in experiment [4], in experiment [5], in [6] and in experiment [8] was “inactive” in each case. In addition, the Potency result in experiment [9] was “inactive”. The outcome in [7] and in [10] was inactive.
As for `C=CC[N+]1([C@H]2C[C@H]3[C@@H]4CC[C@H]5C[C@H](O)[C@@H](N6CCOCC6)C[C@]5(C)[C@H]4CC[C@]3(C)[C@H]2OC(C)=O)CCCC1`, the Potency result in experiment [1], in experiment [2], in experiment [3], in experiment [4], in experiment [5] and in [6] was “inactive” in each case. The Potency result in [8] and in experiment [9] was “inactive” in each case. Besides, the compound was classed as inactive in [7] and in experiment [10].
As for `CC[C@H]1OC(=O)[C@H](C)C(=O)[C@H](C)[C@@H](O[C@@H]2O[C@H](C)C[C@H](N(C)C)[C@H]2O)[C@](C)(OC)C[C@@H](C)C(=O)[C@H](C)[C@H]2N(CCCCn3cnc(-c4cccnc4)c3)C(=O)O[C@]12C`, the Potency entry in experiment [1], in [2], in experiment [3], in [4], in [5] and in experiment [6] was “inactive” throughout. The Potency result in experiment [8] and in experiment [9] was “inactive” in each case. Also, the result in experiment [7] and in [10] was inactive.
In the case of `CO/N=C(\C(=O)N[C@@H]1C(=O)N2C(C(=O)O)=C(CSc3cnns3)CS[C@H]12)c1csc(N)n1`, the Potency entry in experiment [1], in experiment [2], in [3], in experiment [4], in [5] and in experiment [6] was “inactive” in each case. Besides, the Potency entry in [8] and in experiment [9] was “inactive” throughout. The call in [7] and in [10] was inactive.
With `O=C(O)Cc1nn(Cc2ccc(Br)cc2F)c(=O)c2ccccc12`, the Potency entry in [1], in [2], in experiment [3], in experiment [4], in [5] and in experiment [6] was “inactive” each time. Moreover, the Potency entry in experiment [8] and in experiment [9] was “inactive” throughout. Moreover, the result in [7] and in [10] was inactive.
